DSG3 Ab inh = human desmoglein-3 autoantibody binding inhibition. P32926. DSG3-coupled beads, scFv-anti-DSG3-GFP binding, flow cytometry; hits give low values. binding (percent of control), % at 10 µM. 310,000 compounds, 0.48% hits. AID 588358;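 active = binding more than 3 SD below its plate's average and above zero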;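 also: hits lower antibody fragment binding to DSG3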
rCAG binder = r(CAG) repeat RNA binding; TO-PRO-1 dye displacement fluorescence; 370,000 compounds, 1.3% hits; inhibition, % at 3 µM;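 active = inhibition above the plate cutoff, the mean of all test compounds on that plate plus 3 SD, cut at about 35% in these data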;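 also: 0% = DMSO alone and 100% = 100 µM mitoxantrone as full dye displacement; higher means more dye released from RNA so lower well fluorescence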
ADAM10 inh = inhibitors of human ADAM10; O14672; recombinant ADAM10, EDANS/DABCYL FRET peptide cleavage, 3 h; inhibition, % at 7 µM; 370,000 compounds, 0.62% hits;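 active = inhibition above a per-campaign cutoff equal to the mean of compounds falling between control-based bounds plus 3 SD, cut at about 20% in these data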;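 also: 0% = DMSO wells while the 100% control is not disclosed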
Target sequence (O14672 214-748 limits assumed): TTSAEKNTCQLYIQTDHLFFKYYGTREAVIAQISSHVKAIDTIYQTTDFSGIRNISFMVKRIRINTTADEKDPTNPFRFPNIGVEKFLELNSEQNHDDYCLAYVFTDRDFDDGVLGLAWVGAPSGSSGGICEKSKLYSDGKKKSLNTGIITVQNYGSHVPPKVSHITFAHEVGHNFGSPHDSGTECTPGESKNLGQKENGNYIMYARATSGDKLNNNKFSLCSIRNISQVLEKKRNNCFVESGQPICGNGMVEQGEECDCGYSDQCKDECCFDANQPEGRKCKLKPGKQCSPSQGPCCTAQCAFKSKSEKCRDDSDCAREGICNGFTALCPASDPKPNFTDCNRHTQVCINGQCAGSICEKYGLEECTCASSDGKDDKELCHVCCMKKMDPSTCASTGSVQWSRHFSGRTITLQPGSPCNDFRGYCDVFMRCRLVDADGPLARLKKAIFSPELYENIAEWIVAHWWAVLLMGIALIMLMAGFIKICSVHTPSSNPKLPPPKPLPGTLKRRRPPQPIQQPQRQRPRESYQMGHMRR
ADAM17 inh = inhibits human ADAM17; P78536; inhibition, % at 6.95 µM; recombinant ADAM17, EDANS/DABCYL FRET peptide cleavage; 370,000 compounds, 0.83% hits;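 active = inhibition above the mean of compounds lying between control limits plus 3 SD, set per campaign, cut at about 8.5% in these data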;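 also: 0% = DMSO-only wells as the low control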
MPTP block = permeability transition pore inhibition. isolated mouse mitochondria, Ca2+ swelling absorbance, 30 min. inhibition, % at 10 µM. 360,000 compounds, 1.4% hits;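 active = inhibition of 50% or more, scaled per plate between neutral and stimulator controls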;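 also: 0% = DMSO wells given calcium and 100% = 1 mM EGTA wells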
KLK7 zymogen act = proKLK7 (human) activation, primary screen; 370,000 compounds, 0.9% hits; P49862; purified proKLK7, EDANS-DABCYL substrate fluorescence; 100% is mature enzyme control, 0% vehicle; activation, % at 7 µM;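 active = activation above the mean of all tested compounds plus 3 SD, computed per campaign excluding outliers beyond control limits, cut at about 13% in these data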
MPTP counter = mitochondrial membrane potential, counter-screen; 5,000 compounds, 78% hits; inhibition, % at 10 µM; isolated mitochondria, Rhodamine 123 fluorescence; shares compounds with MPTP block; AID 624504; in the data active = inhibition above about 22%;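 also: 0% = DMSO vehicle and 100% = positive control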
MPTP abs DR = dose response confirmation of mitochondrial permeability transition pore inhibitors | isolated mitochondria swelling, absorbance | AID 651561 | shares compounds with MPTP block | IC50, µM | 780 compounds, 58% hits; in the data active = IC50 below about 20 µM
MPTP cs DR = MPTP inhibitor counter-screen activity, dose response | shares compounds with MPTP block | isolated mitochondria counterscreen, fluorescence read-out | IC50, µM | 780 compounds, 49% hits; in the data active = IC50 below about 80 µM
The depositor's hits bear a star; i = inactive; ? = inconclusive; . = no result given. An excerpt weighted towards active compounds, which were near 4.7% of everything screened.

SMILES	DSG3 Ab inh	rCAG binder	ADAM10 inh	ADAM17 inh	MPTP block	KLK7 zymogen act	MPTP counter	others
CC(=O)c1cc2c(cc1NC(=O)CN1Cc3ccccc3C1=O)OCO2	?	2	-17	-2	-2	0	.
Cc1ccc(S(=O)(=O)NCC2CCN(C(=O)C(=O)c3cc4ccccc4o3)CC2)cc1	.	5	3	2	.	0	.
COc1ccc(NC(=O)C(OC)c2ccccc2)cc1Cl (stereo not drawn)	106	0	-3	-3	0	0	.
CCOc1ccccc1/C=N/NC(=O)c1cccc(S(=O)(=O)N(CC)CC)c1	105	0	7	-1	-1	1	.
Cc1ccc(CSC(Nc2ccc(F)cc2)=C(C#N)C#N)cc1	98	28	21*	6	95*	0	93*
COc1ccc(N/C(N)=N/c2nc(C)cc(C)n2)cc1	99	0	-13	-2	-1	0	.
CCOC(=O)c1sc(NC(=O)CSc2n[nH]c(-c3ccncc3)n2)c(C#N)c1C	.	13	0	-4	77*	0	80*
Cc1cc(N2CCN(c3ccccc3)CC2)nc2ccccc12	107	-4	-6	-6	1	1	.
COCCNCCCCOc1ccc(Br)cc1C	134	1	-10	2	0	0	.
CCOC(=O)c1ccc(N2CCN(c3ccccc3F)CC2)c(NC(=O)Nc2ccccc2)c1	109	20	5	4	96*	-1	87*
COC(=O)[C@@]12CCCCC=C1N(CCc1ccc(Cl)cc1)C(=O)[C@H]2CC(=O)NCc1ccc(C)o1	.	7	3	-3	.	0	.
CCN(CC#CCC(O)(c1ccccc1)C1CCCC1)C(C)C (stereo not drawn)	105	-9	-4	-2	78*	1	-4	MPTP abs DR=i;MPTP cs DR=>80
COc1ccc(NC(=O)C2Cc3c(-c4ccc5c(c4)OCO5)ccnc3O2)cc1OC (stereo not drawn)	.	2	-58	-15	96*	0	89*
C=CCN1C(=O)[C@@H](CC(=O)N2CCN(C(=O)C3CC3)CC2)[C@]2(C(=O)OC)CCCCC=C12	.	7	-3	-2	.	0	.
Cc1ccc2oc(-c3cccc(N)c3)nc2c1	103	3	i	-198	1	12	.
COc1cccc(NC(=O)Nc2nc(-c3ccc(OC)c(OC)c3)cs2)c1	107	34	12	6	19	1	.
CC1(C)SC(=S)N(NC(=O)Nc2ccccc2)C1N(O)C(=O)Nc1ccccc1 (stereo not drawn)	98	6	8	-2	58*	1	70*
COC(=O)NC(NC(=S)Nc1ccc([N+](=O)[O-])cc1)C(Cl)(Cl)Cl (stereo not drawn)	90	9	8	5	93*	0	80*
Cc1ccccc1C1(O)c2ccccc2-c2ccccc21	103	0	3	3	-1	-2	.
Nc1[nH]c(C(=O)c2ccc(Br)cc2)c(-c2c(F)cccc2F)c1C(=O)NCCc1c[nH]c2ccccc12	.	12	5	4	.	-1	.
Cc1ccc(C)c(NC(=O)CCN2C(=O)[C@@H]3Cc4ccccc4CN3C2=O)c1	98	-2	-6	-2	18	0	.
NC(=O)c1cc(S(=O)(=O)Nc2ccccc2)cs1	110	7	16	-3	0	0	.
COc1ccccc1C(=O)Nc1cc(Cl)ccc1O	104	6	-9	-8	67*	1	36*
CC(C)COc1ccc(C/C(N)=N/n2cnnc2)cc1	93	-8	4	2	66*	-1	54*
CCN(CC)c1ccc(NC(=O)CSc2nnc(-c3ccc(Cl)cc3)n2Cc2ccco2)cc1	.	6	6	4	.	1	.
SMILES	DSG3 Ab inh	rCAG binder	ADAM10 inh	ADAM17 inh	MPTP block	KLK7 zymogen act	MPTP counter	others
CCCCN1CC(=O)N2[C@H]3c4ccccc4OC[C@@H]3[C@H](C(=O)OCC)[C@]2(C)C1=O	106	-9	0	-2	-1	0	.
N#C/C(=C(/O)c1ccc(-c2cccc([N+](=O)[O-])c2)o1)c1nc2ccccc2s1	104	23	-9	-2	98*	0	69*
COC(=O)C[C@H]1CC[C@@H](NC(=O)C2CC2)[C@@H](CO)O1	.	-1	-7	-6	-1	0	.
Cc1ccc(Cl)cc1NC(=O)c1ccccc1OCC(=O)Nc1ccc(Cl)cc1	86	4	-1	-1	88*	0	93*
CCCCc1ccc(NC(=S)Nc2cccnc2)cc1	.	1	2	0	80*	0	73*
CCOC(=O)C1=C(C)N=C2c3ccccc3C(=O)C2C1c1ccc(Cl)cc1 (stereo not drawn)	98	4	7	8	66*	0	45*
O=c1c(Sc2ccccc2)c(C(F)(F)F)[nH]n1-c1ccccc1	97	15	0	-2	70*	0	89*
Cc1cc(C)cc(NC(=O)C(Sc2ncnc3ccccc23)c2ccccc2)c1 (stereo not drawn)	91	10	-8	-3	2	0	.
COc1cccc(C(=O)NCC[N+](C)(C)C)c1	.	1	7	2	0	1	.
CCOc1cc(C(=O)Nc2ccc(F)cc2)cc(Br)c1OC	88	3	-3	4	67*	0	79*
COc1ccc(/C=C/C(=O)Nc2ccccc2C(=O)NCC(c2ccc(OC)cc2)N(C)C)cc1 (stereo not drawn)	100	-3	-13	-2	76*	0	-5	MPTP abs DR=12*;MPTP cs DR=>80
O=C(Nc1nc(-c2cccs2)cs1)c1ccc(Cl)cc1	.	5	4	6	0	0	.
Cc1onc(-c2ccc(Cl)cc2)c1-c1ccnc(SCC(=O)Nc2cc(Cl)cc(Cl)c2)n1	110	7	-2	-4	50*	1	51*
Cc1cc(C(=O)CSc2nc3ccccc3c(=O)n2C)c(C)n1Cc1ccc2c(c1)OCO2	93	8	-19	1	97*	1	94*
CC1(C)C2CC=C(/C=N/NC(=O)c3ccccc3O)C1C2 (stereo not drawn)	96	10	-14	-6	50*	-1	71*
O=C(Nc1nc2ncccn2c1-c1ccc(C(F)(F)F)cc1)C1CC1	.	0	i	-243	.	12	.
CCNc1ccc(S(=O)(=O)N(C)C)cc1NCC(=O)Nc1ccc(F)c(Cl)c1	110	8	12	1	59*	0	70*
CC(NC(=O)Nc1cccc([N+](=O)[O-])c1)(C(F)(F)F)C(F)(F)F	.	2	-3	-1	106*	0	102*

Source: PubChem (several laboratories)
